Source: PubChem
The full list was thinned out, with hits kept by preference.
Tgondii IFNg: T. gondii growth inhibition under IFN-gamma. Toxoplasma gondii growth in IFN-gamma-treated host cells; hits give low values. activity change, negative = inhibition, % (no concentration beside the values). hit rate 3.8% among 69,000; in the data active = activity change below about -70%, passing the limit was not always enough;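 also: host cells are HeLa cells infected with Toxoplasma gondii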
Numbers stand for hits; – = inactive; ! = a repeat was not active.

SMILES	Tgondii IFNg
Cc1cc(N)n(-c2ccc(C(=O)N(Cc3ccccn3)CC3CCCO3)cc2)n1 (stereo not drawn)	–
C=CCOCc1cncc2c1CCN(C(=O)c1ccc[nH]1)C2	–
O=C(c1cccc(F)c1)N1CCc2c([nH]c3ccccc23)C1c1ccc(F)cc1 (stereo not drawn)	–
COc1ccccc1-c1nc(Cc2noc(-c3ccccn3)n2)c(C)o1	–
COc1ccc(N2CC3(CCN(c4cnccn4)C3)CC2=O)cc1 (stereo not drawn)	–
c1ccc(C2CCCN(c3ncnc4c3CCNC4)CC2)cc1 (stereo not drawn)	-79
CCc1ccccc1NC(=O)N1CCC2(CC1)c1cccn1-c1ccccc1N2CC	–
CCCCn1nnnc1NC(=O)N1CCC(CC)(CC)C1	–
O=C(Nc1ncc(SCCN2CCCC2)s1)[C@]1(c2ccc(S(=O)(=O)C3CC3)cc2)C[C@H]1C1CCCCC1	-73
COc1cccc(-c2nc3c(s2)CN(S(=O)(=O)c2ccc(F)cc2)CC3)c1	-79
CC1CCN(S(=O)(=O)c2ccc3c(c2)CCC(=O)N3CC(=O)NCc2ccccc2)CC1	–
COC(=O)c1ccc(CSc2ccccc2N)o1	–
CCc1ccc(S(=O)(=O)N2CCC3(CCCN(Cc4c(C)noc4C)C3)C2)cc1 (stereo not drawn)	-71.8
O=C(N/N=C\c1cc([N+](=O)[O-])ccc1N1CCOCC1)c1ccccn1	–
CCc1nc(OCC(=O)Nc2cccc(SC)c2)c2ccccc2n1	–
C=CCNc1c(C(=O)OC)c(=O)[nH]c2ccc(F)cc12	–
CCOC(=O)C1CCCN(C(=O)c2nc(-c3ccc(Cl)cc3)n3c2CCCCC3)C1 (stereo not drawn)	–
O=C(c1ccccc1-c1ncc[nH]1)N1C[C@H]2CC=CC[C@H]2C1	–
CC1CCN(S(=O)(=O)c2ccc3c(c2)CCC(=O)N3CC(=O)Nc2cccnc2)CC1	–
CCCCC(=O)N1CCC2(CC1)Nc1ccc(Cl)cc1-n1cccc12	-108.2
COC(=O)Nc1cc(C)n(-c2ccccc2)n1	–
Cc1oc(-c2ccccc2)nc1CN1C(=O)CSc2ccc(S(=O)(=O)N3CCOCC3)cc21	–
O=C(NCCc1nc(-c2cccnc2)n[nH]1)NC1CCCCC1	–
CS(=O)(=O)N1CCCC12CCCN(C(=O)Cc1ccsc1)C2 (stereo not drawn)	–
CN1c2ncccc2C(=O)NC12CCN(C(=O)c1n[nH]c3c1CCC3)CC2	–
SMILES	Tgondii IFNg
Cc1ncc(-c2ccc3c(c2)OCO3)c(-c2cccnc2)n1	–
Cc1ccc(Nc2nc(C(=O)Nc3cc(Cl)ccc3C)nc3ccccc23)cc1	–
C=CCN1Cc2ccccc2C2(CCN(c3ccc(C)nn3)CC2)C1	–
Cc1ccc2c(c1)CN(Cc1ccc(C)s1)C(CN(C)C)CO2 (stereo not drawn)	–
CCn1c(=O)c(C(=O)Nc2cccc(Cl)c2C)c(O)c2ccccc21	–
Cc1cc2nc(C3CCCN3C(=O)CC3(C)C(=O)N=C4C=CC=CN43)[nH]c2cc1C (stereo not drawn)	–
CC1=C(C(=O)Nc2ccc(Cl)cc2)C2(CCN(Cc3ccccc3)CC2)OC1=O	–
O=C(CN1CCOCC1)Nc1ccc(Oc2ccccc2)cc1	–
CCOc1ccccc1CNc1nc(-c2nnc(-c3ccc(OC)cc3)o2)nc2ccccc12	–
CCC1=NC2(CCC(C(=O)NCc3ccc(C)cc3)CC2)C(=O)N1CC1CC1 (stereo not drawn)	–
CN(Cc1nc(-c2ccncc2)no1)C(=O)c1cccc2ccnn12	–
COc1ccccc1-c1nc(Cc2noc(-c3ccccc3F)n2)c(C)o1	-78.8
CCOc1ccc(NC(=O)Nc2ccc(-c3nc(-c4cccc(Br)c4)co3)cc2)cc1	–
CS(=O)(=O)N(CCCC(=O)NCc1ccco1)c1cc(Cl)ccc1Cl	–
COc1ccccc1CC(=O)Nc1ccc(-c2nc(Cn3nc(C)cc3C)c(C)o2)cc1	-80
COc1ccc(S(=O)(=O)Nc2ccc3c(c2)C(=O)N([C@H](C)CO)C[C@@H](C)[C@@H](CN(C)S(=O)(=O)c2ccc(Cl)cc2)OCCCC[C@@H](C)O3)cc1	-110.5
O=C1c2cccc3cccc(c23)C(=O)N1c1ccc2ncccc2c1	–
COc1ccccc1N1CCN(C(=O)Cn2ncc3c(N4CCCCC4)ncnc32)CC1	–
Cc1ccc(C(=O)N2CCc3c([nH]c4ccccc34)C2c2ccc(C)cc2)cc1 (stereo not drawn)	–
CCOc1ccccc1-c1nc(Cn2cnc3onc(C)c3c2=O)c(C)o1	–
Cc1cc(Cc2ccc(C(F)(F)F)cc2)cc(C2CCN(C(=O)Cc3ccccn3)C2)n1 (stereo not drawn)	–
Cn1cc(C2=C(c3cn(CCCSC(=N)N)c4ccccc34)C(=O)NC2=O)c2ccccc21	-77
COc1cc(Nc2nc(-c3nnc(-c4ccc(C)cc4)o3)nc3ccccc23)cc(OC)c1	–
O=C(NCCc1csc(-c2ccc(F)cc2)n1)c1ccc(Cl)cc1	–
CS(=O)(=O)N1CCC2(CCCN(C(=O)Cc3cccnc3)C2)C1 (stereo not drawn)	–
SMILES	Tgondii IFNg
O=S(=O)(c1ccc(F)cc1)N1C[C@H]2[C@@H](c3ccccc31)[C@@H](CO)N2Cc1ccccc1Cl	-79
Nc1nc2c(sc(=O)n2[C@@H]2O[C@H](CO)[C@@H](O)[C@H]2O)c(=O)[nH]1	–
CCOCc1nnn2c1CN(Cc1c(C)noc1C)CCC2	–
O=C(Oc1ccc(Oc2ccccc2)cc1)N1CCC(OC(=O)n2ccnc2)CC1	-97
Cc1cc(C)n(Cc2nc(-c3ccc(NC(=O)c4ccc(F)c(Cl)c4)cc3)oc2C)n1	–
CC(C)(C)c1ccc(-c2nc(-c3ccc(Cl)cc3)no2)cc1	–
N#Cc1c(-c2ccccc2)cc(-c2ccccc2)nc1N1CCCCC1	–
O=S(=O)(NCc1ccccc1)Nc1ccc(-n2ccnc2)cc1	–
